# This is part of a sample that, as a whole, favours compounds with a hit. Of some 83,000 tested, about 20% had one in any assay.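 Cell lines were cultured in 96-well plates, exposed to a single compound concentration, and assessed for percent growth 48 hours later.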 A number with no mark means an inactive call. Calls of active or inactive are those of the source. How the source made its calls: active means growth percent below 10; inactive means the rest.
# Columns and labels:
# Experiment in all cases: NCI-60 one-dose screen, 48 h (100 = growth as untreated, 0 = no growth, -100 = all killed)
# Settings in all cases: 10 µM unless noted
# DU-145 prostate = system: DU-145 prostate
# K-562 leukemia = system: K-562 leukemia
# MALME-3M melanoma = system: MALME-3M melanoma
# MDA-MB-231 breast = system: MDA-MB-231 breast
# RXF 393 renal = system: RXF 393 renal
# SF-268 CNS = system: SF-268 CNS
# SF-539 CNS = system: SF-539 CNS
# UACC-257 melanoma = system: UACC-257 melanoma
# M14 melanoma = system: M14 melanoma
# HCT-15 colon = system: HCT-15 colon
# HT29 colon = system: HT29 colon
# SNB-75 CNS = system: SNB-75 CNS
# SNB-19 CNS = system: SNB-19 CNS
# U251 CNS = system: U251 CNS
# PC-3 prostate = system: PC-3 prostate
# SK-MEL-5 melanoma = system: SK-MEL-5 melanoma
# UACC-62 melanoma = system: UACC-62 melanoma
# LOX IMVI melanoma = system: LOX IMVI melanoma
# SK-MEL-28 melanoma = system: SK-MEL-28 melanoma
Compound,growth (DU-145 prostate),growth (K-562 leukemia),growth (MALME-3M melanoma),growth (MDA-MB-231 breast),growth (RXF 393 renal),growth (SF-268 CNS),growth (SF-539 CNS),growth (UACC-257 melanoma),growth (M14 melanoma),growth (HCT-15 colon),growth (HT29 colon),growth (SNB-75 CNS),growth (SNB-19 CNS),growth (U251 CNS),growth (PC-3 prostate),growth (SK-MEL-5 melanoma),growth (UACC-62 melanoma),growth (LOX IMVI melanoma),growth (SK-MEL-28 melanoma)
COc1ccc(/C=C/C(=O)c2ccc(NC(=O)CSc3nnc(-c4ccc(Cl)cc4)n3-c3ccccc3)cc2)cc1,106%,80.1%,118%,91%,104%,96.1%,109%,86.7%,91.9%,80.5%,98.7%,84.2%,96.2%,88.2%,84.5%,84.1%,74.6%,105%,104%
CC(=O)O[C@H]1[C@H](CC#CC#CC[C@@H]2C[C@]3(C)[C@H]4CC=C5[C@H]6[C@@H](C)[C@H](C)CC[C@]6(C(=O)NCCN(CCN)CCN)CC[C@@]5(C)[C@]4(C)CC[C@H]3C(C)(C)[C@H]2OC(C)=O)C[C@]2(C)[C@H]3CC=C4[C@H]5[C@@H](C)[C@H](C)CC[C@]5(C(=O)NCCN(CCN)CCN)CC[C@@]4(C)[C@]3(C)CC[C@H]2C1(C)C,86%,18.3%,67.8%,59.6%,57.9%,87.1%,84.2%,96%,63.1%,26.8%,58.1%,68.1%,31.9%,36.2%,51.7%,92.2%,40.9%,50.9%,85%
O=C(c1ccc(C(F)(F)F)c(Cl)c1)N(Cc1ccc(Cl)cc1)c1ccc(-c2cc(C(F)(F)F)[nH]n2)c(O)c1,12.8%,7.36% (active),1.34% (active),-35.7% (active),-9.88% (active),7.06% (active),2.09% (active),10.3%,10.9%,7.04% (active),5.34% (active),10.3%,26.2%,4.18% (active),11.2%,-42.9% (active),14.5%,4.7% (active),30.8%
C#CC[C@@H]1C[C@]2(C)[C@H]3CC[C@@H]4[C@H]5C(C(=C)C)CC[C@]5(C(=O)NCCN(CCN)CCN)CC[C@@]4(C)[C@]3(C)CC[C@H]2C(C)(C)[C@H]1OC(C)=O (some centres undefined),95.1%,2.56% (active),85.7%,33%,-66.1% (active),87.6%,95.2%,109%,91.3%,-52.9% (active),46.8%,103%,69.8%,-28.4% (active),79.9%,96.5%,103%,65.5%,105%
C=CCn1c(SCC(=O)Nc2ccc(/C(C)=N\O)cc2)nnc1-c1cc(-c2ccc(Cl)cc2)nc2ccccc12,48.5%,13.4%,71.7%,35%,47%,38.2%,15.8%,47.9%,20.4%,25.1%,24.7%,40.9%,49.4%,25.8%,22.9%,33.9%,25.5%,-66.6% (active),45.3%
CCc1oc2ccccc2c1C(=O)c1cc(I)c(O)c(I)c1,77.8%,25%,53%,54.7%,45.3%,53.1%,44%,70.7%,16.2%,33.2%,98.5%,31.9%,54.2%,29.1%,74.9%,32.2%,45.6%,51.4%,62.4%
CC1=C(C(=O)Nc2ccc(F)cc2)C(c2ccccc2)C2=C(CC(C)(C)CC2=O)N1 (centres undefined),95.2%,56%,89.8%,70%,96.4%,82.6%,79.5%,83.6%,82.6%,77.8%,96.3%,65.8%,87.4%,69.8%,54.6%,38.2%,55.6%,79%,68%
O=C(O)C1[S][Sb]([CH](C(=O)O)[CH](C(=O)O)[Sb]2[S]C(C(=O)O)C(C(=O)O)[S]2)[S]C1C(=O)O (centres undefined),97.1%,76%,31.3%,88.2%,103%,104%,76.3%,89.3%,74.5%,87.6%,80.8%,83.8%,92.9%,73.1%,83.4%,3.78% (active),89.2%,8.37% (active),61.1%
Oc1[nH]c2ccccc2c1/C=c1/ccc2c(c1)N=C(c1ccc(C(F)(F)F)cc1)N=2,63.1%,14.6%,74.2%,46.6%,-37.2% (active),68.7%,67.4%,67.4%,44.6%,44.5%,37.9%,48.7%,61.6%,32.5%,32.5%,69.9%,47.2%,43.4%,52.8%
O=C(C(Br)C(Br)c1ccccc1)C(Br)C(Br)c1ccccc1 (centres undefined),-26.4% (active),-17.5% (active),-69.5% (active),-16.5% (active),-85.1% (active),-1.83% (active),-42.5% (active),-67.3% (active),1.62% (active),-66.4% (active),-76% (active),60%,72.8%,4.89% (active),-31.2% (active),2.03% (active),-83.5% (active),-79.1% (active),-35.6% (active)
CC1=C(C(=O)Nc2ccc(F)cc2)C(c2ccc(C)cc2)C2=C(CC(C)(C)CC2=O)N1 (centres undefined),106%,93.3%,102%,86.6%,92.1%,88%,93.3%,98.5%,101%,94%,100%,55.7%,92.5%,88.8%,75.3%,94.1%,86.4%,90%,97.1%
COc1ccc(-c2cnc3ccnn3c2-c2cc(OC)c(OC)c(OC)c2)cc1,20%,5.43% (active),67.5%,50.3%,1.8% (active),53.3%,-13.4% (active),58.4%,21.5%,27.8%,8.99% (active),5.62% (active),56.4%,37.7%,29.9%,13.6%,42.3%,42.5%,71.1%
OC(c1cc(-c2ccc(C(F)(F)F)cc2)nc(-c2ccc(C(F)(F)F)cc2)c1)C1CCCCN1 (centres undefined),-94.9% (active),-73.6% (active),-64.7% (active),-71% (active),-86% (active),-83.9% (active),-77.3% (active),-76% (active),-80.1% (active),-71% (active),-81.7% (active),-82.9% (active),-66.2% (active),-85% (active),-86.1% (active),-78.2% (active),-84.3% (active),-65.8% (active),-88.5% (active)
O=C(Nc1ccc(Cl)c(C(F)(F)F)c1)c1ccc(Nc2ccc(Cl)nn2)cc1,76.7%,44.2%,106%,59.3%,47.8%,80.7%,68.1%,74.6%,57.4%,46.4%,61.7%,84.2%,76.7%,51.5%,49.6%,59.6%,51.9%,54.7%,72.5%
CCN(CC)CCCCCCCNc1cc(OC)cc2c(C)ccnc12,102%,36.7%,103%,54.1%,91.6%,91.1%,91.3%,92.6%,97.6%,76.8%,52.5%,82.9%,96.3%,86%,51.4%,85.3%,91.3%,56.6%,105%
COc1ccc(-c2nc(-c3cc(OC)cc(OC)c3)[nH]c2-c2ccc(OC)cc2)cc1,78.5%,16.3%,70.9%,58.7%,54.5%,88.6%,80.5%,62.9%,49.7%,45.3%,17.3%,86.1%,61.2%,45.6%,27.5%,14.9%,37%,61.3%,67.4%

# — PubChem BioAssay (NCI)
